# From PubChem BioAssay AID651607 (The Scripps Research Institute Molecular Screening Center, 2012)
# Out of some 1,400 compounds screened, about 600 (43%) were called active. The set was probably picked from earlier hits. Only a sample is shown. A number with no mark means an inactive call. Cut-off read from the data, not from the text of the source: active = inhibition above about 17%; inactive = the rest.
# Tested on: methionyl-tRNA synthetase (Trypanosoma brucei brucei)
# Experiment: inhibition of trypanosome methionyl-tRNA synthetase – biochemical, fluorescence polarization, orthogonal assay for T. brucei MetRS inhibitor project (AID 651607);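 note: 0% = vehicle wells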
# Details: purified T. brucei MetRS, at 11.9 µM, active compounds read high
row,SMILES,inhibition
1,c1ccc2cc3c(NCCN4CCOCC4)ccnc3cc2c1,25.4% (active)
2,Clc1ccccc1SCc1nc2ccccc2[nH]1,-1.51%
3,Cc1c(CN2CCC(CO)(CCOc3ccccc3)CC2)[nH]c2ccc(Cl)cc12,20.1% (active)
4,CSc1nsc(NC(=O)Nc2ccccc2)n1,18.2% (active)
5,S=c1[nH]nc(CSCc2ccc(Cl)cc2Cl)n1-c1ccccc1,2.4%
6,O=C(Nc1ccc(Cl)cc1)N1CCc2[nH]c3ccccc3c2C1,8.86%
7,NS(=O)(=O)c1ccc(CCNC(=O)Nc2ccc(Cl)cc2)cc1,21.5% (active)
8,O=C(CSc1nc2ccccc2[nH]1)N/N=C/C=C\c1ccccc1[N+](=O)[O-],12.7%
9,O=C(NCCN1CCOCC1)c1ccccc1N1C(=O)[C@@H]2Cc3c([nH]c4ccccc34)C(c3cccc(Cl)c3)N2C1=O (stereo partly drawn),13.3%
10,Oc1[nH]c2ccc(Br)cc2c1N=Nc1nn[nH]n1,13.7%
11,CCN(CC)C(=O)C(=O)c1cn(CC(=O)NCc2ccc3c(c2)OCO3)c2ccccc12,50.9% (active)
12,OC(c1cc(Cl)cc(Cl)c1)c1ncc(-c2ccccc2C(F)(F)F)[nH]1 (stereo not drawn),58.3% (active)
13,O=C(NNC(=O)c1ccc(-n2cncn2)c([N+](=O)[O-])c1)c1ccccc1,32% (active)
14,Clc1ccc(-c2cc(C3CCNCC3)[nH]n2)c(Cl)c1,21.7% (active)
15,CN(C(=O)CSc1nnc(-c2c[nH]c3ccccc23)o1)C1CCS(=O)(=O)C1 (stereo not drawn),15.7%
16,Cc1ccc(S(=O)(=O)c2c[nH]c3ccc(C)cc3c2=O)cc1,20.1% (active)
17,O=[N+]([O-])c1ccc(N2CCN(c3ccc(O)cc3)CC2)c(Cl)c1,8.79%
18,NC1=NC(=O)S/C1=C\c1ccc(O)cc1,16%
19,O=S(=O)(c1ccc(Br)cc1)N1CCC(c2nc3ccccc3[nH]2)CC1,4.17%
20,Fc1ccc(NC(=S)N2CCc3[nH]c4ccccc4c3C2)cc1,18.4% (active)
21,O=C(NCc1cccc(CNC(=O)Nc2cccc(O)c2)c1)Nc1cccc(O)c1,8.48%
22,O=C1CCCN1CCCNc1ncnc2c1[nH]c1ccccc12,28.8% (active)
23,CCN1CCCC1CNc1ncnc2c1[nH]c1ccc(F)cc12 (stereo not drawn),31.6% (active)

row,SMILES,inhibition
1,O=C(CSCC(=O)Nc1cccc([N+](=O)[O-])c1)Nc1ccccc1,8.38%
2,Cc1ccc(CNC(=O)CSc2nnc3c(n2)[nH]c2ccc(F)cc23)cc1,51.8% (active)
3,Cc1ccc(NC(=O)C(C)c2cccc(C(=O)c3ccccc3)c2)cc1 (stereo not drawn),65.3% (active)
4,CN(C(=O)CSc1nnc(Nc2ccccc2)s1)C1CCS(=O)(=O)C1 (stereo not drawn),-4.02%
5,COc1ccc(OCC(O)CNC(=O)Nc2ccc(Cl)cc2)cc1 (stereo not drawn),51% (active)
6,c1ccc(CN=C2Nc3ccccc3CS2)nc1,5.74%
7,COc1ccccc1-n1c(SCC(=O)Nc2ccc(Cl)cc2)nc(O)c(Cc2ccccc2)c1=O,57.9% (active)
8,O=C(O)c1ccc(NS(=O)(=O)c2ccc3c(c2)C(=O)c2cc(S(=O)(=O)Nc4ccc(C(=O)O)cc4)ccc2-3)cc1,1%
9,Cc1ccc(N2C(=O)CC(NCc3ccc4c(c3)OCO4)C2=O)cc1Cl (stereo not drawn),55.8% (active)
10,O=C(Cc1ccc(S(=O)(=O)N2CCOCC2)s1)Nc1ccc(Br)c(C(F)(F)F)c1,27.2% (active)
11,O=C(NNc1cc(Cl)cc(Cl)c1)c1c(F)cccc1Cl,37.3% (active)
12,O=C(Cn1c2[n+](c3ccc(C(F)(F)F)cc31)CCCCC2)Nc1c(F)cccc1F,9.23%
13,Cc1ccc(S(=O)(=O)c2c[nH]c3ccc(Cl)cc3c2=O)cc1,60.6% (active)
14,O=C(CC(=O)Nc1ccc(Cl)c(Cl)c1)N/N=C/c1ccc(O)cc1,30.8% (active)
15,COc1ccc(-c2[nH]ncc2/C=N/NC(=O)c2cc(Br)ccc2O)c(OC)c1,15.2%
16,Cc1ccc(O)c(CNc2nc3ccccc3[nH]2)c1,77.9% (active)
17,CC(C)(C)c1ccc(/C=C2\SC(=O)N=C2N)cc1,22.6% (active)
18,CC(=O)c1ccc(NC(=O)c2ccc(-n3cncn3)c([N+](=O)[O-])c2)cc1,50.4% (active)
19,COc1ccc(NC(=O)C(NC(C)=O)C(=O)NCc2ccccc2Cl)cc1 (stereo not drawn),1.33%
20,CCCCCn1nnnc1-c1nc2cc3ccccc3cc2[nH]c1=O,24.4% (active)
21,Cc1ccccc1OCC(=O)NNC(=O)c1ccc(-n2cncn2)c([N+](=O)[O-])c1,11.1%
22,O=C(OCc1nc2ccccc2[nH]1)C1CCCCC1,9.3%
23,CCCCCCCC[n+]1cccc(C(=O)N2c3c(nc(N)[nH]c3=O)NC(C)C2C)c1 (stereo not drawn),13.1%

row,SMILES,inhibition
1,O=C(O)CCn1c(O)c(C=C2N=c3ccccc3=N2)sc1=S,17.1% (active)
2,CCCCN(C)Cc1c(C)[nH]c2ccc(Cl)cc2c1=O,39.9% (active)
3,O=C(Nc1ccc(S(=O)(=O)Nc2ncccn2)cc1)c1cncc(Br)c1,-0.88%
4,Cc1ccc(S(=O)(=O)N(C)C)cc1NC(=O)c1ccc(-n2cncn2)c([N+](=O)[O-])c1,34.4% (active)
5,CCO[C@@H]1OC(C(=O)NCc2nc3ccccc3[nH]2)=C[C@H](C2CCCCC2)[C@H]1CCCO,17.2% (active)
6,O=C(Nc1ccccc1)Nc1nnc(COc2ccccc2F)s1,23.8% (active)
7,Cc1ccc(-c2cnc(C(O)c3cc(Cl)cc(Cl)c3)[nH]2)cc1 (stereo not drawn),43.7% (active)
8,COC(=O)CN1C(=S)N(c2ccccc2)C(=O)C1CC(=O)Nc1ccc(Cl)cc1 (stereo not drawn),15%
9,O=C(Cn1c(NCCO)nc2ccccc21)c1ccc(Cl)cc1Cl,-2.79%
10,Cc1cc(C)cc(NC(=O)N(C)Cc2ccccc2)c1,4.52%
11,CC(=N\NC(=O)c1cc(Br)ccc1O)/C(=N/O)C(=O)Nc1ccccc1,4.72%
12,COc1ccc(CCn2ccc(O)c(Cc3ccc(Cl)cc3Cl)c2=O)cc1OC,2.44%
13,O=C(/C(=N\O)n1cncn1)c1ccc(Br)cc1Br,4.41%
14,O=C(NCC(O)c1nc2ccccc2[nH]1)c1ccc(Br)cc1 (stereo not drawn),17.1% (active)
15,CCCCN1C[C@H](c2ccc(Br)cc2)[C@@H](CC(=O)Nc2ccc(Br)cc2)C1=O,33.1% (active)
16,O=S(=O)(NCc1ccc(Cl)cc1Cl)c1cccs1,13.7%
17,COC(=O)/C(=C\Nc1ccccc1)NC(=O)c1ccc(Cl)cc1Cl,59.6% (active)
18,Cn1c(CCCOc2ccc(Cl)cc2Cl)n[nH]c1=S,11.9%
19,c1ccc2cc3[nH]c(CN4CCCCC4)nc3cc2c1,3.4%
20,CC(C)OCCCNc1ncnc2c1[nH]c1ccc(F)cc12,80.6% (active)
21,O=C(Nc1cccc([N+](=O)[O-])c1)N1CCc2ccccc2C1,11.1%
22,OCCNc1nc2ccccc2n1-c1ncnc2sc3c(c12)CCC3,12.1%
